Measurements as given in PubChem BioAssay (NCATS).
Records with an inconclusive call do not appear. Unmarked numbers belong to inactive results. Calls follow the shape of the dose curve; as a rule, active = well fitted inhibition curve with a large enough effect; inconclusive = small, poorly fitted or top-dose-only effect; inactive = flat fitted curve, though single readings scatter.
% is scaled to controls: 0 for no effect and ±100 for the full control effect.

Experiment: Drug repurposing screens with cells derived from glioblastoma tumor samples (AID 1345199); also: nearly all actives have a fitted effect of over 40% in size
Details: GBM patient neurospheres viability, ATP luminescence, 48 h; at 20 µM (top of the series); tumour line C
Summary of the method: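 Primary testing used CD133+ neurospheres from four GBM patients, seven concentrations, 48 h exposure and ATP-based viability; confirmation added three slower-growing patient lines.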
`CO[C@H]1C[C@H](O[C@H]2[C@H](C)[C@@H](O[C@@H]3O[C@H](C)C[C@H](N(C)C)[C@H]3OC(C)=O)[C@@H](C)C[C@]3(CO3)C(=O)[C@H](C)[C@@H](OC(C)=O)[C@@H](C)[C@@H](C)OC(=O)[C@@H]2C)O[C@@H](C)[C@@H]1OC(C)=O` gave an activity, negative = cell killing of -16.4%. For `C[C@H](CCC(=O)O)[C@H]1CC[C@H]2[C@@H]3[C@H](O)C[C@@H]4C[C@H](O)CC[C@]4(C)[C@H]3CC[C@]12C`, the activity, negative = cell killing was 0.416%. `CCC(=O)O[C@@H]1CC(=O)O[C@H](C)C/C=C/C=C/[C@H](O)[C@H](C)C[C@H](CC=O)[C@H](O[C@@H]2O[C@H](C)[C@@H](O[C@H]3C[C@@](C)(O)[C@@H](OC(=O)CC)[C@H](C)O3)[C@H](N(C)C)[C@H]2O)[C@H]1OC` gave an activity, negative = cell killing of 18.5%. In the case of `CC[N+](C)(C)Cc1ccccc1Br`, the activity, negative = cell killing is reported as -2.45%. In the case of `CC(C)(C)C(=O)OCOC(=O)[C@@H]1N2C(=O)[C@@H](N=CN3CCCCCC3)[C@H]2SC1(C)C`, the activity, negative = cell killing is reported as -7.48%. With `CC1(C)S[C@@H]2[C@H](NC(=O)[C@@H](NC(=O)N3CCNC3=O)c3ccccc3)C(=O)N2[C@H]1C(=O)O` the activity, negative = cell killing was -8.8%. `CC1(C)S[C@@H]2[C@H](NC(=O)C(N)c3ccccc3)C(=O)N2[C@H]1C(=O)OC1OC(=O)c2ccccc21` (stereo partly drawn) gave an activity, negative = cell killing of -5.29%. Work on `Cc1cc(C(=O)NNCc2ccccc2)no1` yielded an activity, negative = cell killing of -3.86%. For `CC(Oc1ccccc1)C(=O)N[C@@H]1C(=O)N2[C@@H]1SC(C)(C)[C@@H]2C(=O)O` (stereo partly drawn), the activity, negative = cell killing was 1.64%. With `CC(=O)N(CC(C)C(=O)O)c1c(I)cc(I)c(N)c1I` (stereo not drawn) the activity, negative = cell killing was -1.12%. For `C=C(NC(=O)C(=C)NC(=O)c1csc(C2=N[C@@H]3c4csc(n4)[C@H]4NC(=O)c5csc(n5)[C@H]([C@](C)(O)[C@@H](C)O)NC(=O)[C@H]5CSC(=N5)C(=CC)NC(=O)C([C@@H](C)O)NC(=O)c5csc(n5)[C@]3(CC2)NC(=O)[C@H](C)NC(=O)C(=C)NC(=O)[C@H](C)NC(=O)C([C@@H](C)CC)NC2C=Cc3c([C@H](C)O)cc(nc3C2O)C(=O)O[C@@H]4C)n1)C(N)=O` (stereo partly drawn), the activity, negative = cell killing was -17.2%. With `CO[C@@H]1[C@@H](O[C@@H]2O[C@H](C)[C@@H](O[C@H]3C[C@@](C)(O)[C@@H](O)[C@H](C)O3)[C@H](N(C)C)[C@H]2O)[C@@H](CC=O)C[C@@H](C)[C@@H](O[C@@H]2CC[C@H](N(C)C)[C@@H](C)O2)/C=C/C=C/C[C@@H](C)OC(=O)C[C@H]1O` the activity, negative = cell killing was -1.82%. For `CNC(C)[C@@H]1CC[C@@H](N)[C@@H](O[C@H]2[C@H](O)[C@@H](O[C@H]3OC[C@](C)(O)[C@H](NC)[C@H]3O)[C@H](N)C[C@@H]2N)O1` (stereo partly drawn), the activity, negative = cell killing was -7.4%.
